Most compounds without a hit are left out; they make up all but 2.6% or so of the library.
IDE act – human IDE activators in live cells, primary screen, fluorescence polarization, HEK cells, FAbeta-B substrate; Insulin-degrading enzyme (Homo sapiens), P14735; activation, % at 5.96 µM; hit rate 0.073% among 340,000; FAbeta-B cleavage; 0% vehicle, 100% cell-free pure enzyme wells;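 active = activation above the mean of all tested compounds plus 3 SD, set per screening campaign, cut at about 17% in these data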
Target sequence (P14735 whole entry, looked up): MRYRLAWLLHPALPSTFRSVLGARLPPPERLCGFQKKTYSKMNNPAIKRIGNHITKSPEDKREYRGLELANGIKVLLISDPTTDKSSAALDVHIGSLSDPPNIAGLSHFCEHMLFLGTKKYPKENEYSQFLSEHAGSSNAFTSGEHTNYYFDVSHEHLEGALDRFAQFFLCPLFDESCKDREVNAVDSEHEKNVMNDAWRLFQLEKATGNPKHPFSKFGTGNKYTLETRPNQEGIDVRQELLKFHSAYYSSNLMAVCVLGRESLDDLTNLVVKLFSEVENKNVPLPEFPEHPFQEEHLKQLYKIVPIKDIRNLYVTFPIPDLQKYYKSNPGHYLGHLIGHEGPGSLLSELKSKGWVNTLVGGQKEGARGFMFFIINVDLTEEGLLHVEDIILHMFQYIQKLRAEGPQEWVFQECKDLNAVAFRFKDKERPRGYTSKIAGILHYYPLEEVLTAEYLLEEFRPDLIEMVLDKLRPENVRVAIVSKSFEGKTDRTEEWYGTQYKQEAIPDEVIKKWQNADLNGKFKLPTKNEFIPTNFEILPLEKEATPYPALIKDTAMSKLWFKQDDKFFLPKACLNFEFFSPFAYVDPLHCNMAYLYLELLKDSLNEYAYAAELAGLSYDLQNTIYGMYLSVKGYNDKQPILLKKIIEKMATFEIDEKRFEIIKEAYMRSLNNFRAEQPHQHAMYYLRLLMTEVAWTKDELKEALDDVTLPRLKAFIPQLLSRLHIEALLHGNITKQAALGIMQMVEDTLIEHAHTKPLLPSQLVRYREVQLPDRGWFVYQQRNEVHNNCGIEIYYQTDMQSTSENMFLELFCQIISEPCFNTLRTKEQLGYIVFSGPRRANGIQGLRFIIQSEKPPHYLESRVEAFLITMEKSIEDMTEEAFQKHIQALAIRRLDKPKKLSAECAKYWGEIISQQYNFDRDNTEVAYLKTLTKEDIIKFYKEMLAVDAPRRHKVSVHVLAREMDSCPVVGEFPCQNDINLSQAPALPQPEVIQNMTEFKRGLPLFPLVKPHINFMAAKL
TPT1 inhibitor – Candida albicans TPT1 enzyme inhibitors, primary screen, biochemical, fluorescence polarization; tRNA 2'-phosphotransferase TPT1 (Candida albicans SC5314); recombinant caTPT1, FP RNA substrate dephosphorylation; inhibition, % at 5 µM; hit rate 0.81% among 300,000; AID 1962, 2009;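 active = inhibition above the mean of all tested compounds plus 3 SD, set per screening campaign, cut at about 24% in these data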;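 also: plate controls were DMSO alone for no effect and ferristatin control at 100 nM for full effect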
Myeloid diff 2 – induction of myeloid progenitor differentiation, primary screen, cell-based, flow cytometry, MLPCN library. ER-HoxA9 myeloid progenitors, lysozyme-GFP differentiation. calls only at 10 µM. AID 624256, 2012. hit rate 1% among 360,000;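 active = normalized GFP-positive differentiation at or above the plate's own cutoff, the solvent-only control mean plus 3 SD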;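 also: cells exposed to compound for four days before flow analysis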
CRFR2-BP antag – antagonists of CRF-BP/CRF-R2 complex, primary screen, cell-based, HEK293, calcium dye fluorescence, uHTS; CRF-induced calcium fluorescence; AID 588475, 2011; hit rate 0.59% among 350,000; inhibition, % at 11.8 µM;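 active = inhibition of the ligand-induced calcium signal above about 50% at the single tested concentration, limit read from the data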
IDE cell inh – human IDE inhibitors in live cells, primary screen, fluorescence polarization, HEK cells, FAbetaB substrate; Insulin-degrading enzyme (Homo sapiens), P14735; FAbetaB cleavage; inhibition, % at 5.59 µM; hit rate 0.41% among 320,000; AID 434962, 2010;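 active = percent inhibition above the average of all tested compounds plus 3 SD, set per screening campaign, cut at about 16% in these data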;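 also: IDE supplied by intact live HEK cells; FP after avidin binding of uncleaved biotin substrate so inhibition keeps polarization high; 0% = DMSO wells and 100% = 60 µM reference IDE inhibitor Ii1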
CRFR2-BP ag – agonists of CRF-BP/CRF-R2 complex, primary screen, cell-based, HEK293, calcium dye fluorescence, uHTS. CRF-binding protein / CRF receptor 2 complex (human). calcium dye fluorescence (FLIPR); percent of saturating CRF peptide response. activation, % at 13.2 µM. hit rate 0.46% among 350,000. AID 588473, 2011;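 active = activation of at least 50%, plus an integration ratio under a set limit after plate pattern correction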;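 also: plate controls were neutral control wells without compound for no effect and CRF at EC100 for full effect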
Myeloid diff CP1 – inducers of myeloid progenitor differentiation, confirmation, cell-based, GFP/Mac1 flow cytometry, cherry pick 01; AID 651706, 2012; ER-HoxA9 myeloid progenitors, GFP/Mac1 double-positive flow; hit rate 2% among 2,300; shares compounds with Myeloid diff 2; calls only;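 active = share of green or green-and-red cells above 9 and 9% in run 1 or 4 and 3% in run 2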
GFP autofluor – counter-screen for myeloid differentiation promoters: compound fluorescence; shares compounds with Myeloid diff 2; ER-HoxA9 myeloid progenitors, no estrogen, GFP autofluorescence flow cytometry; vehicle wells 0%, positive control 100%; fluorescence response, % (no concentration beside the values); hit rate 7.4% among 2,300;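 active = over 5% cells positive for green fluorescent reporter, or over 2% positive for both it and APC stain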;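 also: range taken on the double positive population between DMSO and positive control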
The depositor's hits bear a star.

COc1ccc(/C=C\C(=O)c2c(O)ccc3c(C)cc(=O)oc23)cc1OC was read as IDE act 1.2, TPT1 inhibitor 0.2, Myeloid diff 2 inactive, CRFR2-BP antag -9.5, IDE cell inh 3.0, CRFR2-BP ag -2.3, Myeloid diff CP1 inactive and GFP autofluor 0.0.
Screening CC1CC(C)CN(c2ncc3c(n2)CC(c2ccc(Cl)cc2)CC3=O)C1 (stereo not given) returned IDE act 2.4, TPT1 inhibitor 2.2, Myeloid diff 2 inactive, CRFR2-BP antag -29.7, IDE cell inh 3.6, CRFR2-BP ag -0.1, Myeloid diff CP1 inactive and GFP autofluor 0.2.
Screening O=C(O)CCC(=O)Nc1ccc(Cc2ccc(NC(=O)CCC(=O)O)cc2)cc1 returned IDE act 1.3, TPT1 inhibitor -3.6, Myeloid diff 2 active, CRFR2-BP antag -10.0, IDE cell inh 4.1, CRFR2-BP ag 2.2, Myeloid diff CP1 inactive and GFP autofluor 0.0.
`COc1cc(C(=O)N2CCCC(c3nc(-c4cccs4)no3)C2)cc(OC)c1OC` (stereo not given) gave IDE act 2.3, TPT1 inhibitor 1.2, Myeloid diff 2 inactive, CRFR2-BP antag -15.2, IDE cell inh 1.7, CRFR2-BP ag -3.3, Myeloid diff CP1 inactive and GFP autofluor 1.2.
For COc1ncc(-c2ccc(N3C(c4ccsc4)=Cc4ccccc4C3CC(C)=O)cc2)cn1 (stereo not given) the results were Myeloid diff 2 inactive.
O=C(COc1ccc(Cl)cc1)Nc1cccc(S(=O)(=O)NC2=NCCCCC2)c1 was read as IDE act 2.1, TPT1 inhibitor 0.3, Myeloid diff 2 inactive, CRFR2-BP antag 0.3, IDE cell inh 7.6 and CRFR2-BP ag -1.1.
Screening CN(C)c1ccc(C=C2SC(=S)NC2=O)cc1 returned IDE act -127.6, Myeloid diff 2 active, CRFR2-BP antag -89.8, CRFR2-BP ag 131.6*, Myeloid diff CP1 inactive and GFP autofluor 0.5.
For CCc1ccc(C(C(=O)NC2CCCC2)N(C(=O)/C=C/C(=O)Nc2cc(C)on2)c2ccccc2C)cc1 (stereo not given) the results were IDE act -1.9, TPT1 inhibitor -0.8, Myeloid diff 2 inactive, CRFR2-BP antag -34.9, IDE cell inh 2.5 and CRFR2-BP ag -0.2.
COc1ccccc1CNc1nc(NC(C)C)nc2ccsc12 was read as Myeloid diff 2 inactive.
For COc1ccc(CCn2c(C)cc(C(=O)CN3C(=O)C(=O)N(Cc4ccco4)C3=O)c2C)cc1 the results were IDE act 5.3, Myeloid diff 2 active, CRFR2-BP antag 10.7, IDE cell inh -0.6, CRFR2-BP ag 0.2, Myeloid diff CP1 inactive and GFP autofluor 0.0.
For CC(=O)N1c2ccc(S(=O)(=O)N(C)c3cc(C)ccc3C)cc2CC1C (stereo not given) the results were IDE act 5.3, TPT1 inhibitor -1.5, Myeloid diff 2 inactive, CRFR2-BP antag 10.7, IDE cell inh 9.0 and CRFR2-BP ag -0.4.
Screening CCCOc1ccc(/C=c2\sc3nc(-c4ccco4)nn3c2=O)cc1OCC returned IDE act -4.0, TPT1 inhibitor 4.3, Myeloid diff 2 inactive, CRFR2-BP antag -27.1, IDE cell inh -2.5 and CRFR2-BP ag 3.7.
Cc1cccc(C(=O)N[C@H](C(=O)Nc2cccc(S(=O)(=O)N3CCCC3)c2)C(C)C)c1 was read as IDE act 4.5, TPT1 inhibitor 0.1, Myeloid diff 2 inactive, CRFR2-BP antag 26.2, IDE cell inh 2.7, CRFR2-BP ag -2.8, Myeloid diff CP1 inactive and GFP autofluor 0.0.
`Cc1cccc(C=CC(=O)c2ccccc2)c1` gave IDE act 6.1, Myeloid diff 2 inactive, CRFR2-BP antag 8.5 and CRFR2-BP ag 0.4.
`COc1ccc(NC(=O)N(C)C[C@H]2Oc3ccc(NC(=O)CCN4CCOCC4)cc3C(=O)N([C@H](C)CO)C[C@@H]2C)cc1` gave IDE act -1.0, Myeloid diff 2 inactive, CRFR2-BP antag 0.2, IDE cell inh 4.6, CRFR2-BP ag 0.2, Myeloid diff CP1 inactive and GFP autofluor 3.1.
Screening CCS(=O)(=O)Nc1ccc(-c2cc(-c3ccccc3)c3cc(C)ccc3n2)cc1 returned IDE act 5.7, TPT1 inhibitor 0.1, Myeloid diff 2 inactive, CRFR2-BP antag -15.9, IDE cell inh 9.2, CRFR2-BP ag -0.1, Myeloid diff CP1 inactive and GFP autofluor 0.0.
For CC(=O)N1CCc2cc(S(=O)(=O)NCCC(=O)Nc3ccc4c(c3)OCCO4)ccc21 the results were IDE act 7.2, TPT1 inhibitor -6.0, Myeloid diff 2 inactive, CRFR2-BP antag -7.7, IDE cell inh 10.9, CRFR2-BP ag -0.8, Myeloid diff CP1 inactive and GFP autofluor 0.3.
Cc1c(Cl)cccc1N=Cc1ccc([N+](=O)[O-])s1 was read as IDE act 5.0, TPT1 inhibitor -1.5, Myeloid diff 2 inactive, CRFR2-BP antag 9.5, IDE cell inh 0.6, CRFR2-BP ag 12.6, Myeloid diff CP1 inactive and GFP autofluor 0.0.
COc1ccc(S(=O)(=O)N2CCOC2CNC(=O)C(=O)NCc2ccccn2)cc1OC (stereo not given) was read as Myeloid diff 2 active, CRFR2-BP antag -5.5, CRFR2-BP ag 0.3, Myeloid diff CP1 inactive and GFP autofluor 0.0.
For COC(=O)c1ccc(NC(=O)c2cc(-c3ccccn3)nc3ccccc23)cc1 the results were IDE act -1.0, TPT1 inhibitor 2.1, Myeloid diff 2 active, CRFR2-BP antag -1.6, IDE cell inh -10.0, CRFR2-BP ag 1.3, Myeloid diff CP1 inactive and GFP autofluor 0.0.
COc1cc(OC)cc(C(=O)NNC(=O)CCNS(=O)(=O)c2ccc(Br)cc2)c1 was read as IDE act 6.1, Myeloid diff 2 inactive, CRFR2-BP antag 1.2, IDE cell inh 1.2 and CRFR2-BP ag -7.3.
CNCCCOc1ccc(C)cc1OC was read as IDE act 2.7, TPT1 inhibitor 0.5, Myeloid diff 2 inactive, CRFR2-BP antag -1.4, IDE cell inh -4.6, CRFR2-BP ag -1.0, Myeloid diff CP1 inactive and GFP autofluor 0.3.
For O=C(Cn1ncc2c([nH]c3ccccc32)c1=O)NCCc1ccccc1 the results were IDE act 2.4, TPT1 inhibitor -0.4, Myeloid diff 2 inactive, CRFR2-BP antag 4.4, IDE cell inh -3.1 and CRFR2-BP ag 3.1.

Assay outcomes (PubChem)
